From PubChem BioAssay
FBW7 act – human FBW7 E3 ligase activation, primary screen; Q969H0; AlphaScreen FBW7–phospho-cyclin E peptide binding, activator screen; normalized activity (activation), % at 26.1 µM; 650,000 compounds, 0.13% hits; in the data active means normalized activity above about 1.9%;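 further: purified mutant Fbw7 with reduced substrate affinity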
GPR151 ag – activates the human receptor GPR151; PathHunter beta-arrestin GPR151 cells, luminescence; 650,000 compounds, 1% hits; activation, % at 11.2 µM; Q8TDV0; AID 1508602; in the data active means activation above about 4.9%;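 further: 0% = median of compound wells and 100% = cells with positive control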
Target sequence (Q8TDV0 whole entry, looked up): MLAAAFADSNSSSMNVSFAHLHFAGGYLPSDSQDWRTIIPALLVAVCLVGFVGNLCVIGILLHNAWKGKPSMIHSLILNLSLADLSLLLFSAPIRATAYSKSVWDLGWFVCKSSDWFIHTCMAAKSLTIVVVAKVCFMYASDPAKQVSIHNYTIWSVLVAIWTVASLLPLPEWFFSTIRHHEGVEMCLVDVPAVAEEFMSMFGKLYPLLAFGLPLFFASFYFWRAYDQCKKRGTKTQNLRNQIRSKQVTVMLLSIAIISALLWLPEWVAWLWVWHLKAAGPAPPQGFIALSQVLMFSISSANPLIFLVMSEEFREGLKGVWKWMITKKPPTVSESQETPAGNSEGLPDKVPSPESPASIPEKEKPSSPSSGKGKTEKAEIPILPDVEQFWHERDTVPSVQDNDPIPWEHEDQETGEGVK
TEAD-YAP block – TEAD-YAP interaction inhibition; inhibition, % at 9.12 µM; HEK-TIYL cells, TEAD-Gal4/YAP UAS-luciferase luminescence; 640,000 compounds, 1.4% hits; in the data active means inhibition above about 32%;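 further: 0% = median of test compound wells and 100% = reference inhibitor wells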
MITF primary – inhibitors of human MITF; 650,000 compounds, 0.91% hits; O75030; inhibition, % at 2.6 µM; AlphaScreen MITF homodimerization, bead proximity signal; AID 1259374; in the data active means inhibition above about 50%;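 further: 0% = vehicle wells with protein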
Starred values were filed as active, the others as inactive. Rows were chosen to be rich in hits. Some 3.5% of all compounds tested hit in one or more screens of this group.

SMILES | FBW7 act | GPR151 ag | TEAD-YAP block | MITF primary
COc1cccc(/C=c2\sc3nc4ccccc4n3c2=O)c1 | -1 | 1 | 45* | 7
CN1C(=O)C(=Cc2ccco2)C(=O)N(C)C1=S | -1 | -1 | 6 | 71*
COc1cccc(C(=O)Nc2ccc(N3CCCCC3=O)c(C)c2)c1 | 0 | -11 | 76* | -8
O=C(NCCCN1CCN(c2ccc(Cl)cc2)CC1)Nc1ccc(F)cc1 | 0 | 0 | -9 | -7
O=[N+]([O-])c1ccc(S(=O)(=O)Nc2cccnc2)cc1 | 0 | 3 | 6 | -6
COc1ccc2c(c1)N(C)/C(=C/c1cccc[n+]1C)S2 | 0 | -1 | 77* | 12
Cc1ccc(Cn2c(CN3CCC(C)CC3)nc3c2c(=O)n(C)c(=O)n3C)cc1 | 0 | 2 | -7 | -1
COc1ccc(-c2cncc3ccc(C(=O)NCc4ccccc4OC)nc23)cc1 | 0 | 0 | 50* | 12
Cc1nc2nc(SCc3c(F)cccc3Cl)nn2c(C)c1Cc1ccc(F)cc1Cl | 0 | 1 | -10 | 5
Cc1ccccc1NC(=O)C(=O)NCc1ccncc1 | 0 | -1 | -9 | 18
CCOC(=O)C1=C(C)N=c2s/c(=C\c3ccc(C)cc3)c(=O)n2C1c1ccc(OC)cc1 (stereo not drawn) | 0 | 2 | 9 | 1
O=C(Nc1ccc(S(=O)(=O)N2CCCCC2c2cccnc2)cc1)c1ccccc1 (stereo not drawn) | 0 | 0 | 8 | -2
CCOCCOC(=O)c1[nH]c2c(c1C)C(=O)CC(c1ccc(OCC)cc1)C2 (stereo not drawn) | 0 | 0 | 6 | 4
CCCCNS(=O)(=O)c1ccc(NS(=O)(=O)c2ccccc2)cc1 | 0 | 0 | -4 | -1
O=[N+]([O-])c1ccc(OCCCCn2cncn2)cc1 | -1 | -1 | 6 | 41
COc1ccc(-c2cc(C(=O)NN)[nH]n2)cc1 | 0 | -1 | 62* | 0
N/C(=N\OC(=O)c1ccccc1Br)c1ccccn1 | 0 | -7 | 66* | 15
O=C(Cn1nnc(-c2ccccc2NC(=O)C2CC2)n1)Nc1ccccc1 | 0 | 0 | 3 | -2
CCS(=O)(=O)N1CCN(Cc2ccc(OC)cc2OC)CC1 | 0 | 0 | 7 | 42
COC(=O)c1c(-c2ccccc2Cl)csc1NC(=O)/C=C/C(=O)O | 0 | 0 | 42* | 5
CCOC(=O)C(C)Sc1nnc(NC(=O)CCCl)s1 (stereo not drawn) | 3.4* | 1 | 0 | 21
COc1ccc(N2CCn3c(SCc4cccc(C)c4)nnc32)cc1 | 1.9* | -1 | 8 | -4
N#CSc1ccc(Nc2cc(N3CCCCC3)c3nonc3c2[N+](=O)[O-])cc1 | 0 | 0 | 7 | 13
CCOc1ccc(S(=O)(=O)N2c3ccc(F)cc3CCC2C)c2cccnc12 (stereo not drawn) | 0 | 0 | 50* | 2
O=C(Nc1ccccc1C(F)(F)F)c1ccc(NC(=O)c2ccco2)cc1 | 0 | -1 | -19 | 5
SMILES | FBW7 act | GPR151 ag | TEAD-YAP block | MITF primary
CCOc1ccc2[nH]cc(C(=O)NCc3cccnc3)c(=O)c2c1 | 0 | 0 | 41* | 6
COc1cccc(-c2cc3nc(C4CCCNC4)cc(N)n3n2)c1 (stereo not drawn) | 0 | 0 | 37* | -9
CCOc1ccc(-c2noc(CCC(=O)O)n2)cc1 | 0 | 0 | 50* | -18
COc1ccc(C(=O)NC2=C(C#N)CCC2)cc1OC | 0 | 1 | -2 | 21
CCOC(=O)C1=C(C)NC2=C(C(=O)C(C(=O)OC)C(C)C2)C1c1ccc(C(F)(F)F)cc1 (stereo not drawn) | 0 | 1 | 10 | -7
Cc1nc(C)n(-c2ccc(Nc3nccc(-c4cccc(-n5nccn5)c4)n3)cc2)n1 | 0 | 1 | 8 | 8
COc1cccc(C(=O)N2CCN(Cc3cc(OC)c(OC)c(OC)c3)CC2)c1 | 0 | 1 | -6 | 49
O=C(NCCC1=CCCCC1)c1cccnc1SCc1cccc(Br)c1 | 0 | 1 | -3 | 5
COc1cccc(C=O)c1OC(=O)c1cccc(Cl)c1 | 12* | -1 | -18 | 13
C/C(=N\N=C(N)N)c1ccc(N2CCOCC2)cc1 | 0 | 0 | 52* | -6
CC(C)(C)c1ccc(O)c(/C=N/NC(=O)c2ccc3c(c2)OCCO3)c1 | 0 | 0 | 45* | 29
O=C(O)c1ccccc1Nc1cccc(OCc2ccc3ccccc3n2)c1 | 0 | 0 | 46* | 12
Cc1ccnc(NS(=O)(=O)c2ccc(NC(=O)c3ccc(C)c([N+](=O)[O-])c3)cc2)n1 | 0 | 0 | 1 | 1
O=C(COc1ccc2ccccc2c1)Nc1cccc(C(=O)Nc2ccccc2C(=O)O)c1 | 0 | 1 | 8 | -4
O=C(Oc1c(Br)cc(Cl)c2cccnc12)N1CCCCC1 | 0 | 0 | -11 | -12
O[N+]1=CC=CCC1=S.On1ccccc1=S.[Zn] | 0 | 2 | 100* | -113
CCCNc1nc(Nc2cc(OC)c(OC)c(OC)c2)nc2c1ncn2CCN1CCCC1=O | 0 | 2 | 9 | 12
COc1ccc2c(c1)CCc1c(C(=O)Nc3cccc(O)c3)noc1-2 | 0 | -6 | 95* | -6
O=C(NCCCN1CCCC1=O)c1cc(COc2ccc3ncccc3c2)on1 | 0 | 1 | 37* | -10
COC(=O)C1CCN(c2ccc([N+](=O)[O-])cc2[N+](=O)[O-])CC1 | 1 | 2 | -3 | 12
NC(=O)c1ccccc1NC(=O)c1ccc(Cl)cc1 | 0 | -1 | -53 | 4
CCOc1cc(N2CCOCC2)c(OCC)cc1NS(=O)(=O)c1ccc(F)c(F)c1 | 0 | -2 | 35* | -8
COC(=O)c1ccccc1OC(C)C(=O)Nc1c(C)n(C)n(-c2ccccc2)c1=O (stereo not drawn) | 0 | 1 | -5 | -1
Cc1[nH]cnc1CN1CCC2(CC1)CC2C(=O)NCC1(c2ccccc2)CCCC1 (stereo not drawn) | 0 | -1 | -1 | -3
COc1cccc(/C=C2\Oc3cc(O)cc(C)c3C2=O)c1 | 0 | -10 | 98* | 14
CCOC(=O)c1ccc(-n2sc3c(c2=S)-c2cc(C)ccc2NC3(C)C)cc1 | 0 | -1 | 10 | 76*
O=C(Nc1ccccc1C(=O)O)c1cccc(S(=O)(=O)Nc2ccc(F)cc2)c1 | 0 | -1 | 7 | -4
CCOC(=O)c1sc2ncnc(Nc3ccc(C)cc3Br)c2c1C | 0 | 0 | 59* | 3
COc1cccc(/C=N\Nc2cc(C)nc(-c3ccccc3O)n2)c1O | 0 | 0 | 39* | 8
O=C(Cc1cn(Cc2ccccc2)c2ccccc12)Nc1nccs1 | 0 | -2 | -9 | 14
